Screens as filed in PubChem BioAssay.
BAZ2B inh = inhibitors of human BAZ2B bromodomain | Q9UIF8 | AlphaScreen BAZ2B-H3K14Ac peptide displacement | Potency, µM (top dose mostly 114 µM), for the others: at the highest dose activity change, negative = inhibition, actives largely listed as inhibitors | 4.4% of 360,000 active; also: % is scaled to controls: 0 for no effect and ±100 for the full control effect; nearly all actives have a fitted effect of over 60% in size
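AlphaScreen displacement: compounds (up to 110uM) incubated 30 min at room temperature with a preformed 50 nM BAZ2B/50 nM biotinylated H3K14Ac peptide complex in PBS pH 7.4 with Tween-20. Donor and acceptor beads at 10 ug/mL final added, 20 min light-protected before reading.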
G9a inh = G9a (human) methyltransferase inhibition; G9a H3K9 monomethylation, AlphaScreen, 2 h; 8.8% of 350,000 active; Potency, µM (highest dose often 102 µM), for the others: at the top dose activity, negative = inhibition, most hits filed as inhibitors; also: % is scaled to controls: 0 for no effect and ±100 for the full control effect; nearly all actives have a fitted effect of over 75% in size
Target sequence (Q96KQ7 913-1193 limits assumed): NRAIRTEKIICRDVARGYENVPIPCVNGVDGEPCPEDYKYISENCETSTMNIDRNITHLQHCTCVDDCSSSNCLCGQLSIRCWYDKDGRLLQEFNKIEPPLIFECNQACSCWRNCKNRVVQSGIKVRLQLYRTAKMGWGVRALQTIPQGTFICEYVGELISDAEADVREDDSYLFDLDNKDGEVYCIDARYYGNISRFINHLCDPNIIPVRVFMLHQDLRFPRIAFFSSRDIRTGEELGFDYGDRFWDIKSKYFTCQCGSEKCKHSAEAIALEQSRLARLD
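AlphaScreen read-out: biotin-H3K9 peptide (500 nM) methylation by 20 nM enzyme with 20 uM SAM, 2 h at room temperature after 15 min compound preincubation; anti-monomethyl H3K9 antibody plus donor/acceptor beads, 10 min dark.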
JMJD2A Tudor inh = JMJD2A Tudor domain (human) inhibition. AlphaScreen JMJD2A-Tudor / H3K4me3 peptide binding. O75164. Potency, µM (top dose mostly 114 µM), for inactives: top-dose activity change, negative = inhibition, actives largely listed as inhibitors. 4.4% of 390,000 active; also: % is scaled to controls: 0 for no effect and ±100 for the full control effect; nearly all actives have a fitted effect of over 50% in size
HP1b binding inh = HP1-beta chromodomain-methylated histone interaction inhibition | P83916 | Potency, µM (series often up to 114 µM), inactives show at the highest dose activity change, negative = inhibition, usual class: inhibitors | AID 540317 | AlphaScreen HP1-beta / biotin-H3K9me3 peptide binding | 0.56% of 390,000 active; also: nearly all actives have a fitted effect of over 70% in size
Target sequence (P83916 whole entry, looked up): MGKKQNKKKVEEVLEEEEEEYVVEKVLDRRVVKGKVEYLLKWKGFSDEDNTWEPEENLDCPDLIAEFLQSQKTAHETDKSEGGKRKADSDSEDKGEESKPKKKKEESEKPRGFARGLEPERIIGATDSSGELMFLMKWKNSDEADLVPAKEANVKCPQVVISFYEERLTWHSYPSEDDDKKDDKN
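AlphaScreen: HP1-beta (50 nM) preformed 30 min with biotin-H3(1-18)K9me3 peptide (50 nM) in PBS pH 7.4, 0.01% Tween-20. Compound added for 30 min at RT, then streptavidin donor/nickel chelate acceptor beads (10 ug/mL) for 30 min.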
L3MBTL1 inh = inhibitors of human L3MBTL1; AID 485360; Q9Y468; AlphaScreen L3MBTL1–H3K9me1 peptide binding; 0.66% of 230,000 active; Potency, µM (highest dose often 57.1 µM), without a hit: top-dose activity, negative = inhibition, actives largely listed as inhibitors; also: % is scaled to controls: 0 for no effect and ±100 for the full control effect; nearly all actives have a fitted effect of over 60% in size
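AlphaScreen proximity signal between nickel-chelate acceptor and streptavidin donor beads (final 10 ug/mL) reports binding of 50 nM L3MBTL1 to 75 nM biotin-H3 K9me1 peptide; complex incubated with compounds 30 min at room temperature; cefsulodin titration as control.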
Active calls of the source: *; [ ] = another dose, or the depositor's remark. This is a sample that favours compounds with a hit; in the whole collection about 11% have one here. Calls follow the shape of the dose curve; as a rule, active = well fitted inhibition curve with a large enough effect; inconclusive = small, poorly fitted or top-dose-only effect; inactive = no such curve, though single readings can be large or run the other way. Potency is read from the fitted curve at half-maximal effect.

For COc1cccc(N2CCN(S(=O)(=O)c3ccc(-c4ccno4)cc3OC)CC2)c1 the results were BAZ2B inh -38.2%, G9a inh -8.1%[59 µM], JMJD2A Tudor inh -26.0% and HP1b binding inh -10.5%.
`CNc1ccc(Br)cc(C(=O)/C=C/c2cccc(OC)c2OC)c1=O` gave BAZ2B inh 39.8µM*, G9a inh 8.91µM*, JMJD2A Tudor inh 4.2%, HP1b binding inh 17.6% and L3MBTL1 inh inconclusive.
For Cc1ccc(S(=O)(=O)SCCCSS(=O)(=O)c2ccc(C)cc2)cc1 the results were JMJD2A Tudor inh 2.82µM* and HP1b binding inh 7.08µM*.
`O=C(COC(=O)C1CCN(S(=O)(=O)c2ccccc2)CC1)NCCc1ccccc1` gave BAZ2B inh -0.9%, G9a inh 9.5%[12.7 µM], JMJD2A Tudor inh -7.8%, HP1b binding inh 29.1% and L3MBTL1 inh 4.7%.
For COCCNc1nc(-c2cc3ccccc3o2)cs1 the results were BAZ2B inh inconclusive, G9a inh inconclusive, JMJD2A Tudor inh -34.9%, HP1b binding inh -12.7% and L3MBTL1 inh -12.4%.
For COc1ccccc1OCCn1c(CCNC(=O)C2CCCCC2)nc2ccccc21 the results were JMJD2A Tudor inh -6.2%[57.1 µM] and HP1b binding inh 24.2%[57 µM].
`CCOc1ccc(Cc2nn[nH]n2)cc1` gave BAZ2B inh 5.5%, G9a inh inconclusive, JMJD2A Tudor inh -12.3%[11.4 µM], HP1b binding inh 22.0% and L3MBTL1 inh 3.2%.
For O=C(CSc1nc(-c2ccccc2)[nH]c1-c1ccccc1)Nc1ccc2c(c1)OCO2 the results were BAZ2B inh 56.2µM*, G9a inh 22.4µM*, JMJD2A Tudor inh inconclusive and HP1b binding inh inconclusive.
Screening O=C(O)c1ccccc1SC1CC(=O)N(c2cccc3ccccc23)C1=O (stereo not given) returned BAZ2B inh inconclusive, JMJD2A Tudor inh 22.4µM* and HP1b binding inh inconclusive.
Screening CCOc1ccc(OCC)c(NC(=O)C2CCCN(S(=O)(=O)c3cc(Br)cc4c3N(C(=O)CC)CC4)C2)c1 (stereo not given) returned BAZ2B inh 0.2%, G9a inh -18.7%[59 µM], JMJD2A Tudor inh -4.8% and HP1b binding inh 29.2%.
For COc1cccc(CN2CCCN(Cc3ccc(F)cc3)S2(=O)=O)c1 the results were BAZ2B inh 66.7%, G9a inh inconclusive, JMJD2A Tudor inh 70.3% and HP1b binding inh 106.1%.
O=[N+]([O-])c1cc(S(=O)(=O)O)cc([N+](=O)[O-])c1NN(c1ccccc1)c1ccccc1 was read as BAZ2B inh -36.7%, G9a inh 50.1µM*, JMJD2A Tudor inh inconclusive and HP1b binding inh 7.3%.
`COc1ccccc1CN(C)C(=O)COC(=O)c1cc(C)oc1C` gave BAZ2B inh -3.3%, G9a inh 44.7µM*, JMJD2A Tudor inh -14.1%, HP1b binding inh 12.8% and L3MBTL1 inh -4.9%.
For CC(C)(C)c1cc(=O)n2[nH]c(N)nc2n1 the results were BAZ2B inh 56.2µM*, JMJD2A Tudor inh inconclusive, HP1b binding inh 27.7% and L3MBTL1 inh -9.2%.
`CN(C)c1ccc2c(c1)C(=NO)c1ccccc1-2` gave JMJD2A Tudor inh 39.8µM* and HP1b binding inh 44.7µM*.
CNc1cc(C(F)(F)F)nc(-c2ccccn2)n1 was read as BAZ2B inh -1.2%, G9a inh 12.5%[59 µM], JMJD2A Tudor inh inconclusive, HP1b binding inh 31.5% and L3MBTL1 inh -7.0%.
Screening O=[N+]([O-])c1ccc(Cl)c(S(=O)(=O)Nc2cccc(-c3ccc(N4CCCC4)nn3)c2)c1 returned BAZ2B inh inconclusive, G9a inh 39.8µM*, JMJD2A Tudor inh -33.8%, HP1b binding inh 0.9% and L3MBTL1 inh -20.7%.
For COc1ccc(COC(=O)c2cccc(S(=O)(=O)N3CCN(C(C)=O)CC3)c2)cc1 the results were BAZ2B inh 4.9%, G9a inh -27.1%, JMJD2A Tudor inh -11.0%, HP1b binding inh 18.4% and L3MBTL1 inh -7.8%.
For CC(=O)C(c1ccccc1)C(c1ccccc1)C(C)[N+](=O)[O-] (stereo not given) the results were BAZ2B inh -20.7%, G9a inh 79.6%, JMJD2A Tudor inh -20.5%, HP1b binding inh 13.6% and L3MBTL1 inh -5.1%.
CCOC(=O)C1(Cc2cccc(Cl)c2)CCCN(C(=O)c2cnn(CC)c2)C1 (stereo not given) was read as BAZ2B inh -4.2%, G9a inh 25.1µM*, JMJD2A Tudor inh 0.0% and HP1b binding inh 23.9%.
`Cc1sc2nc(CSc3ncn[nH]3)[nH]c(=O)c2c1C` gave G9a inh 9.4%, JMJD2A Tudor inh -5.2%, HP1b binding inh 14.0% and L3MBTL1 inh -0.7%.
`Cn1nnnc1SCCNCc1ccc(OCc2ccc(Cl)cc2)cc1` gave BAZ2B inh -31.2%, G9a inh 5.3%[59 µM], JMJD2A Tudor inh -25.0% and HP1b binding inh 37.9%.
For CCOC(=O)N1CCN(CCC(=O)Nc2cccc(C)c2)CC1 the results were BAZ2B inh -2.5%, G9a inh -8.3%, JMJD2A Tudor inh -10.4%, HP1b binding inh 52.7% and L3MBTL1 inh 1.2%.
`Nc1nc(-c2ccco2)cs1` gave BAZ2B inh -5.3%, G9a inh 44.7µM*, JMJD2A Tudor inh -7.2%, HP1b binding inh 11.4% and L3MBTL1 inh 2.8%.
c1ccc(CN2CCN(c3nc4ccccc4n4cnnc34)CC2)cc1 was read as BAZ2B inh -10.4%, G9a inh 50.1µM*, JMJD2A Tudor inh -28.3%, HP1b binding inh 13.1% and L3MBTL1 inh -3.3%.
COc1ccc(C2c3c(n(C)c4ccccc34)C(=O)N2CC(=O)Nc2ccc(Cl)cc2)cc1 (stereo not given) was read as BAZ2B inh -8.8%, G9a inh -4.2%[59 µM], JMJD2A Tudor inh -28.3% and HP1b binding inh -13.9%.
`CCSc1ccc2cc(OC)ccc2[n+]1CC` gave BAZ2B inh 10.8%, G9a inh 20µM*, JMJD2A Tudor inh inconclusive and HP1b binding inh 28.7%.
CC1CN(CCCCOc2ccc3ccccc3c2)CC(C)O1 (stereo not given) was read as BAZ2B inh inconclusive, G9a inh 2µM*, JMJD2A Tudor inh 1.41µM*, HP1b binding inh inconclusive and L3MBTL1 inh -0.8%.
Screening Cc1ccc(NC(=O)CSc2nnc(-c3ccccc3Br)o2)cc1C returned BAZ2B inh -4.7%, G9a inh 10µM*, JMJD2A Tudor inh -16.8%, HP1b binding inh 14.5% and L3MBTL1 inh 7.5%.
For COc1cccc(-n2ccnc2SCC(=O)NCc2ccccc2)c1 the results were BAZ2B inh -7.3%, G9a inh inconclusive, JMJD2A Tudor inh -21.6%, HP1b binding inh -1.1% and L3MBTL1 inh -0.3%.
CN(C)c1ccc(CNS(=O)(=O)c2csc(C(N)=O)c2)cc1 was read as BAZ2B inh -11.2%, G9a inh 50.1µM*, JMJD2A Tudor inh -17.1% and HP1b binding inh 15.4%.
Screening O=C(Nc1cccc(C(=O)N2CCN(c3ccc(F)cc3)CC2)c1)c1nsc2ccccc12 returned BAZ2B inh -13.0%, G9a inh inconclusive, JMJD2A Tudor inh -19.5% and HP1b binding inh 19.3%[57 µM].
